Out of some 53,000 sequences screened, about 3,700 (7%) were called active. This is one part of a sample in which actives are shown more often than they occur. A number with no mark means an inactive call.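 How the source made its calls: active means gene knockdowns whose robust z-score for IL-1 alpha signal is at least 2 or at most -2, so actives lie on both sides; inactive means the rest.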
Assay: Components of the Cytosolic LPS Sensing Pathway: Gene Identification via Genome-wide siRNA Screen;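 further: robust z of the log signal after scaling to non-targeting control siRNA wells of the plate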
Details: RAW264.7 macrophages, IL-1a HTRF, actives lie on both sides, screened at 100 nM (by protocol), cells primed 5 h with Pam3CSK4 first
In short: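 RAW264.7; siRNA 100 nM final, RNAiMAX, 48h 37 degrees C; Pam3CSK4 5 h; LipidA + TransIT-TKO 24 h; IL-1a HTRF; CellTiter-Glo viability; robust z vs negative-control median.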

With GGACAUGGAACUGGAUGAATT against Ciita the z-score was -2.49 (active).
In the case of GCACGGAGCCAAAUAAUCUTT against Rpl28, the z-score is reported as 2.07 (active).
For CCAUCACGAGUGAAUUCGATT against Olfr945, the z-score was -2.13 (active).
With “GGAAGACACUGGUUUCCAATT against 1700067P10Rik” the z-score was 2.62 (active).
In the case of GGUUCCUUAAACAUUCAGATT against Tspan31, the z-score is reported as 2.28 (active).
For GCCUCUGUCAAGUCUUGGATT against Ftl1, the z-score was -2.17 (active).
In the case of GGAGAAUUAACUGUUCCUCTT against Kcnmb2, the z-score is reported as 2.23 (active).
With “GGCUGUCUUAUUAAAGCUATT against A730013G03Rik” the z-score was -2.19 (active).
For GGCGGUCAAGGGAAAAACATT against Tcf7, the z-score was 2.19 (active).
For GGAUCAAAAACACAUACUUTT against Adgre4, the z-score was 2.37 (active).
With GCGAGGAGAGUGUGUUUUCTT against Bop1 the z-score was 2.08 (active).
In the case of CGCAGGACAUUUGGUUUUGTT against Ssxb2, the z-score is reported as 2.88 (active).
With CGCGAGCUCAGAAUACAUGTT against Btn1a1 the z-score was 2.5 (active).
In the case of GGUAGAAUACGUGUUCCUGTT against Cacna1f, the z-score is reported as 2.79 (active).
With GGAUAAGGUAGAAUUACUGTT against Slc26a4 the z-score was 3.06 (active).
For GCACCGUGUGACCAUGAACTT against Akt1, the z-score was 3.96 (active).
For GCACUACAGACACUUUUAGTT against Gm5533, the z-score was -2.12 (active).
With CGGCACUGUCAUAAGUGUGTT against Utp4 the z-score was 2.39 (active).
For GGAUGUGGAAUCAUGCUAUTT against Tnpo3, the z-score was 2.41 (active).
For GGCCUGGAUUCCUUAACAATT against Lgi1, the z-score was -3.23 (active).
With CGCUACGACUAGAGUUUGCTT against Rbpms the z-score was 2.36 (active).
With GGAUAUGCUCAGAGGUUUUTT against Pex11g the z-score was 2.2 (active).

Going from GGUGAUCACAAAUAUGAUGTT against Ubxn2b to GGAGUUUGUUAAUUUCGCATT against Rundc3a, the z-score rises from -0.173 to 0.612.

Compared with GGAAGUAGAGAUCUCCUUATT against Btn1a1, GGAAGUGCUACUUUCUGGGTT against Tmem178 is higher in z-score: 0.96 for the first, 1.74 for the second.

First: GGAGAUGAAGUGGACAGACTT against Anapc13
Second: GGUGAACGAACAUUGGUAUTT against Sorbs3
The z-score of the first is higher: 1.02 for the first, -0.614 for the second.

Going from GGAGCGAUCUGAAAAUUUGTT against Rasip1 to CCUCUCCAGUGUCGACAUUTT against Olfr51, the z-score rises from -0.365 to 0.347.

Compared with CGAAGUCGUGGCAAUGAUUTT against Nfu1, GCAGGAAGCCCAGUAAAGUTT against Figla is lower in z-score: 1.39 for the first, 0.44 for the second.

Compared with GGAGAGAAGAAAAAGAAGGTT against Rrbp1, GCAUGAUUACCAGAACCACTT against Fcgr2b is lower in z-score: 0.647 for the first, 0.225 for the second.

Going from GCAUGUGAAAUCUAGAUCATT against Cks1b to UGGUACCACCAUUUUUACCTT against Olfr452, the z-score falls from -0.0851 to -1.2.

Compared with GCUGGGCUUCAACGAUUACTT against Efna4, CGAUCACCAUGAUGAAUUCTT against Bex3 is lower in z-score: 1.3 for the first, -0.128 for the second.

Compared with GCAGGAUGCAGCGAUAGUUTT against Slc2a6, GGGCUACAGCAUGUAUGAGTT against Zc3h4 is higher in z-score: -0.952 for the first, 0.814 for the second.

First: GGAACGAAGUCUGAAACACTT against A730018C14Rik
Second: GGAGUCCCAGGACAUGAAATT against Pou5f1
The z-score of the first is lower: -1.89 for the first, 0.333 for the second.

Going from GGUACUGUUGCGCUUUGCUTT against Ciao3 to GCUGAGGCAUAAAAACGAGTT against Atad3a, the z-score falls from 1.47 to -0.643.

Going from GGUGAAUCUAUUUACCUGCTT against Fam71d to GGAAUAUGUGCAGAAGCUGTT against Fgd2, the z-score falls from 0.317 to -1.2.

Going from GGUCUAGAGUUACCAUUCATT against Aqp9 to CCAAGGACUCUCAUCUGUUTT against Zfp474, the z-score rises from -0.954 to -0.712.

Compared with GGACGACAGGAACUGGCAATT against Fbxo9, GCAGAGGGCAACUCGUAAGTT against Gm6034 is lower in z-score: 0.615 for the first, -0.843 for the second.

First: CCAACACUGAGCUCAGAAGTT against Igfbp2
Second: CCGACUAAUGCUAAAUCCATT against Pcgf1
The z-score of the first is lower: -1.34 for the first, 0.897 for the second.

Compared with GGUGAAAUUCUGAAUGAAATT against Gatb, GGAACUAGAAGAAAUGUUATT against Mrps9 is higher in z-score: -0.0515 for the first, 0.768 for the second.

Going from GGGAGCAGAUUGAAACAGUTT against Eri2 to CUUAGUGCUCUGGGAGCAGTT against Ms4a5, the z-score rises from -0.546 to 0.487.

Going from CGAUCACCUUAGUAAAUACTT against Ykt6 to GGAAGGGACUGAUCGGUACTT against Igsf8, the z-score rises from 0.233 to 1.61.

First: GCUGAGACUUCGAGCCUAUTT against Polr2c
Second: CCAGUUAAAAAGGUUCCAATT against Ccdc169
The z-score of the first is lower: -0.976 for the first, 1.46 for the second.

Compared with GGAUAACCUAAUGUAGAUATT against Nphs2, GGGAUAUCCCAGAACAAGATT against Vps37a is higher in z-score: -0.0675 for the first, 0.336 for the second.

Going from GCUUGGUAGAGAUGUUAAATT against Ryr3 to GCAUCAUUUUAACACUUCUTT against Tubd1, the z-score rises from -0.119 to -0.0435.

Going from GGAGGGAAAACCACAAGACTT against Dppa4 to CCUCUUAUUCAGAAUGUCCTT against Bnc2, the z-score falls from 0.514 to 0.451.

Compared with GGACAUCCAGACAAUGAGGTT against Fam13b, GGUCGUCUGAUUUUUGAUATT against Atp1a1 is higher in z-score: -1.62 for the first, 0.391 for the second.

Compared with GGACUGCUGGGAGAACUUUTT against Zcchc3, “GGGCCACAGGAUCUCACUUTT against 1700009J07Rik” is lower in z-score: 0.76 for the first, -1.88 for the second.

Going from GGAGGAACAGAAGAAACUCTT against Tma7 to GGCUAUGCAAGUGGAGAGCTT against Nfat5, the z-score falls from -0.0481 to -0.311.

First: GGACAAAGGCUGUAUUUUCTT against Tgm3
Second: GGAGAUAAUAAUGAAGUCGTT against Sec11c
The z-score of the first is lower: -1.07 for the first, 0.353 for the second.

First: GGUUGGUGAACUUGGAGGUTT against Hspa1a
Second: GGGUUUUUUUUUCCUUGAATT against Smndc1
The z-score of the first is higher: 1.41 for the first, -0.313 for the second.

Going from GGCUGAUGGAAAUCCUUAATT against Ctif to GGGCAAAGCCUUCAACCCUTT against Insl6, the z-score falls from 0.0158 to -0.038.

First: CGCCACUGCUUUGAUUACUTT against Coa5
Second: GGCGCAUUACCAGAGCUUCTT against Tnpo2
The z-score of the first is lower: -1.51 for the first, -0.425 for the second.

Going from CGUUGUCAAAAGGACCCAUTT against Pvr to GCAAGGAUCCACGCUUUUCTT against Ckmt2, the z-score rises from -0.766 to 1.34.

Going from GCCACUCUUAGUGCUAACUTT against Tctn3 to GGAUUACCUAAAUUUAGGATT against Hfm1, the z-score rises from -1.25 to 0.14.

Compared with GGAAAAUUCAGUUUAAUCCTT against Glt8d1, GGACAGAACCAUCUGAAGGTT against Aldh18a1 is higher in z-score: 0.438 for the first, 1.43 for the second.

Going from CGUGGAAAAGCUAUGUGCGTT against Lif to GGAAGCUGUGCUGAAUGGUTT against Atp5l, the z-score rises from -0.188 to 0.387.

Going from GGAGGAAAAGGCUUUUCGATT against Ccdc70 to GGCACAUCACUGCUUACCUTT against Rce1, the z-score falls from 1.04 to -1.73.

Going from GCCAAGCCAUCUCAUUAAATT against Wdr18 to GCCUGACUUUAAUGAAGAATT against Slf2, the z-score falls from -0.724 to -1.77.

First: GGGUUUCUUGUUUCUUAGATT against Aldh6a1
Second: CGUGGUUCCUCUUUGGUGUTT against Kcnj10
The z-score of the first is higher: -0.00669 for the first, -0.217 for the second.

Compared with CCAGUUCUUAACAUUGUGUTT against Syap1, CCCAUCAUCUUCCCAUUCGTT against Olfr146 is higher in z-score: -1.13 for the first, -0.204 for the second.

First: GGGCUAGAUGAAUUUUUGATT against Aplnr
Second: CCAGCUAUGUGUAUAAACCTT against Ppid
The z-score of the first is lower: -0.181 for the first, -0.045 for the second.

Compared with GCCUGUGCCUUUUGAAUUCTT against Brox, GGUCUAUCCCAUCAUGCCUTT against Clcnka is higher in z-score: -0.0201 for the first, 0.583 for the second.

First: GCAGAGAGUUUUUAUCUGCTT against Vmp1
Second: GGGAAGAACUUCAAGCUUGTT against Ptk2b
The z-score of the first is lower: 0.0579 for the first, 0.668 for the second.

First: GGUUGGACUGACUAUCCAUTT against Olfr984
Second: GGCUGCUGACAUUUUCAUCTT against Lrrc28
The z-score of the first is lower: 1.02 for the first, 1.53 for the second.

Compared with GGUCCUAACAUCCAGAGUGTT against Zfp438, GGAUAAGACCAUCAGAUUATT against Wdr31 is higher in z-score: -1.06 for the first, 1.18 for the second.

Going from GGAGCUUGAUUCGAAGCCUTT against Bik to GCGAAGAGUCAAAUCCAUCTT against Dock8, the z-score falls from -0.364 to -1.93.
